Pf growth 48h: Primary qHTS for delayed death inhibitors of the malarial parasite plastid, 48 hour incubation. P. falciparum luciferase growth in erythrocytes, 48 h. Potency, µM (highest dose often 28.7 µM), for the others: top-dose activity change, negative = inhibition, actives largely listed as inhibitors. 310,000 tested, 5.9% active; also: potency is read from the fitted curve at half-maximal effect; % is scaled to controls: 0 for no effect and ±100 for the full control effect
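Erythrocytes infected with P. falciparum carrying an integrated firefly luciferase reporter (2% hematocrit, 0.1% parasitemia final) were exposed to compounds in RPMI 1640 with 0.5% Albumax at 37 C, 5% CO2. Growth inhibition was scored as reduced luminescence.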
Pf growth 96h: Primary qHTS for delayed death inhibitors of the malarial parasite plastid, 96 hour incubation. P. falciparum luciferase reporter growth, 96 h. Potency, µM (top dose mostly 28.7 µM), for the others: top-dose activity change, negative = inhibition, hits mostly inhibitors. 320,000 tested, 6.9% active; also: potency is read from the fitted curve at half-maximal effect; % is scaled to controls: 0 for no effect and ±100 for the full control effect
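Two-generation exposure (96 h) targets delayed-death phenotype. Reporter parasites carrying integrated firefly luciferase, in red cells at 2% hematocrit and 0.05% parasitemia final, kept at 37 C, 5% CO2; luminescence loss indicates inhibition.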
HCMV antiviral: qHTS Assay for inhibitors of the human cytomegalovirus (HCMV); HFF cells, HCMV-luciferase reporter, 72 h; active compounds read low; activity change, negative = inhibition, % at 57.5 µM; 410,000 tested, 4.5% active; in the data active = activity change below about -60%; inconclusive = no clear call, values can overlap the other calls; inactive = above about -39%; also: % is scaled to controls: 0 for no effect and ±100 for the full control effect
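Cell-based, HFFs, 1000 cells/well, 16 h 37C; cpds in DMSO + HCMV-luc, MOI 1 PFU/cell; 72 h 37C; OneGlo luminescence after 5 min RT; norm. to buffer vs Salinomycin 10uM.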
CHX counter: Cycloheximide Counterscreen for Small Molecule Inhibitors of Shiga Toxin; cell reporter, cycloheximide protein synthesis inhibition counterscreen; max response, %; 300,000 tested, 12% active; in the data active = max response mostly above about 13%, no sharp cut-off; inactive = mostly below about 14%; also: read at 38.3 µM for the half of the compounds with a filed dose; 0% is about no effect
Shiga inhibitor: A qHTS for Small Molecule Inhibitors of Shiga Toxin; 290,000 tested, 9.2% active; inhibition, % at 38.7 µM; Vero cells, Shiga toxin protein synthesis inhibition reporter; in the data active = inhibition mostly above about 28%, no sharp cut-off; inactive = mostly below about 43%; also: 0% is about no effect
Starred values were filed as active, the others as inactive; ? = inconclusive; / = not tested or not shown. In the library only some 20% were active in any assay of this set; here they are far more common. Unless noted, calls follow the shape of the dose curve; as a rule, active = well fitted inhibition curve with a large enough effect; inconclusive = small, poorly fitted or top-dose-only effect, or another doubt; inactive = no such curve, though single readings can be large or run the other way.

SMILES	Pf growth 48h	Pf growth 96h	HCMV antiviral	CHX counter	Shiga inhibitor
COc1cc(NS(=O)(=O)c2c(C(=O)N3CCCCC3)c(C)n(C)c2C)cc(OC)c1OC	/	/	4	/	/
CCC1(c2ccccc2)CCC(=O)NC1=O (stereo not given)	19µM*	?	/	-3	-6
Cc1cc(C)cc(-n2ncc3c2CCCC3NC(=O)c2cc(C)[nH]n2)c1 (stereo not given)	-15%	-7%	-35	7	-40
NNC(=O)CNS(=O)(=O)c1ccc([N+](=O)[O-])cc1	-10%	3%	-32	-2	16
COc1ccc(C(=O)NNC(=O)CSc2nnc(COc3ccccc3)n2C)cc1	-26%	-11%	21	-3	-8
O=C(N[C@@H](Cc1ccccc1)C(=O)NC1CCCCC1)c1ccco1	/	-30%	-9	14	23*
O=C(Nc1ccccc1)OCCCCOC(=O)Nc1ccccc1	/	/	14	/	/
CC1CCC(NC(=O)c2ccc3c(c2)S(=O)(=O)c2ccccc2C3=O)CC1 (stereo not given)	/	/	-67*	/	/
CC(C)c1nnc(NC(=O)CCC(=O)NC2CC2)s1	20%	-19%	14	-11	-2
COc1ccc(-c2cc(C(F)(F)F)n3nc(C(=O)Nc4sc5c(c4C(=O)OC(C)C)CCCC5)cc3n2)cc1OC	/	/	28	/	/
O=C(CSc1ncccn1)NC(=O)Nc1ccc2c(c1)OCCO2	155%	95%	18	35*	46*
COCCCn1c(C)nnc1-c1cnn(-c2ccccc2)c1N	?	20%	-14	-3	21
Cc1ccc(-c2cc(Cc3ccncc3)c(=O)[nH]n2)cc1	7%	25%	1	11*	7
CC(=O)c1cccc(N(C(=O)c2ccccn2)C(C(=O)NC2CCCCC2)c2cccs2)c1 (stereo not given)	2.6µM*	1.7µM*	?	0	16
COc1ccc(C2=NCC(C)n3nc4ccccc4c32)cc1 (stereo not given)	/	/	9	/	/
CNC(=S)N(Cc1ccc(OC)cc1)C1CC(=O)N(c2ccc(C(=O)OC)cc2)C1=O (stereo not given)	?	5.9µM*	-8	-1	-5
Cc1cc2c(n1-c1ccc(C(=O)NCc3ccc(OC(C)C)cc3)cc1)CCCC2	/	/	-99*	/	/
COc1ccc(NS(=O)(=O)c2cccc(C(=O)N/N=C/c3cn(-c4ccccc4)nc3-c3ccccc3)c2)cc1	?	21%	-22	-3	-6
COc1ccc([C@@H]2[C@@H]3C(=O)N(C(C)(C)C)C(=O)[C@@H]3[C@]3(Cc4ccc(Cl)cc4)C(=O)N(c4cccc(C)c4)C(=O)N23)cc1	?	8.3µM*	-24	-2	-7
Cc1cccc(-n2cc(-c3ccccc3)c3c(=O)[nH]cnc32)c1	?	?	0	-2	-11
O=C(COc1ccccc1[N+](=O)[O-])Nc1ccc(NC(=O)c2cc3ccccc3o2)cc1	?	9%	?	8	16
C#CCOCCOCCOCCNc1nc(N2CCN(C(=O)Cn3cc(CCCN=C(N)N)nn3)CC2)nc(N2CCN(C(=O)[C@H]([C@@H](C)CC)n3cc(CCCCN)nn3)CC2)n1	?	?	-26	/	/
Cc1cccc(CSc2nc3sc(C)c(C)c3c(=O)n2Cc2ccco2)c1	15µM*	/	-8	-6	-21
COc1ccc(-c2ccc(OC)c(C3C4C=CCCC4(C)C(=O)N3Cc3ccccc3)c2)cc1OC (stereo not given)	/	/	/	18	22
O=C(c1ccccc1)c1cc(-c2ccccc2)on1	160%	/	50	19*	-6
SMILES	Pf growth 48h	Pf growth 96h	HCMV antiviral	CHX counter	Shiga inhibitor
COCCN(CC1CCCN(C2Cc3ccccc3C2)C1)C(=O)CCC(C)=O (stereo not given)	3%	-1%	25	9	12
COc1ccc(NC(=O)N(C)[C@H]2C[C@H]3c4[nH]c5c(-c6ccccc6)cccc5c4CCN3C(=O)[C@H]2[C@H](C)O)cc1	/	/	27	/	/
Cc1cccc(NCc2ccc(N(C)C)cc2)n1	44%	?	-1	45*	91*
COc1ccc(N2C(=O)Cc3cc(OC)c(OC)cc3C2c2ccc(F)cc2)cc1 (stereo not given)	/	/	13	/	/
CCCS(=O)(=O)N1CCC(n2c(C)nc3cccnc32)CC1	/	/	-1	/	/
CCOC(=O)c1c(C)oc2nc(C)nc(NCC3CCN(Cc4cc(C)ccc4C)CC3)c12	/	/	0	/	/
O=C(Nc1ccc(N2CCCC2)c(Cl)c1)c1ccc2c(c1)OCCO2	/	/	-4	/	/
COc1cccc(NC(=O)COc2ccc(Br)c(C)c2)c1	24%	-6%	22	12*	10
Cc1cc(Cl)c(S(=O)(=O)N2CCN(c3ccccn3)CC2)cc1OCC(=O)NC1CCCCC1	0.23µM*	?	-77*	-2	-7
O=C(CCN1CCN(Cc2ccccc2)CC1)NNC(=O)c1ccc(Cl)c(Cl)c1	/	/	33	/	/
CCOc1ccccc1N1CCN(CC(=O)Nc2ccccc2C(=O)NC2CC2)CC1	9.3µM*	?	-11	/	/
Cc1ccc(S(=O)(=O)Nc2ccc(-n3cnnn3)cc2)c(C)c1	-16%	-24%	0	/	/
COc1ccc(NC(=O)CN2CCC(NC(=O)c3ccco3)CC2)c([N+](=O)[O-])c1	?	-17%	-16	-3	-5
O=C(Nc1ccccc1Cl)c1ccc(COc2ccc3c(c2)CCC3)cc1	44%	83%	12	25*	60*
Oc1ccccc1C(=S)N1CCN(C(=S)c2ccccc2O)CC1	-19%	4%	43	-4	-6
COc1ccc(OCC2CCCN(Cc3nc(CC4CC4)no3)C2)cc1 (stereo not given)	17%	?	-2	19*	24
Nc1c(C(=O)N2CCOCC2)sc2nc3c(cc12)CCC3	179%	46%	44	26*	68*
O=S(=O)(c1ccc(NC(=S)NCCC(c2ccccc2)c2ccccc2)cc1)N1CCOCC1	?	8.3µM*	-99*	9	9
CC1CCCCN1Cc1nc2c(c(=O)n(C)c(=O)n2C)n1CCc1ccccc1 (stereo not given)	-15%	?	-67*	-1	-7
Cc1ccc(-c2nn(-c3cc(N4CCNCC4)ccc3[N+](=O)[O-])c(=O)c3ccccc23)cc1	?	0%	-68*	-6	-15
CCSc1nnc2c(n1)OC(c1ccc(OC)cc1OC)N(C(C)=O)c1ccccc1-2 (stereo not given)	/	/	-63*	/	/
CCc1ccc(NC(=O)COc2coc(CN3CCN(c4ccccc4)CC3)cc2=O)cc1	5.2µM*	?	1	/	/
COc1ccc(C2CC(c3ccc(C)cc3)=NN2C(=O)c2ccccc2)cc1 (stereo not given)	?	?	0	2	-6
